SMILES strings stand for the structures. The panel holds about 83,000 compounds, 20% with a hit somewhere; the sample as a whole holds those more often.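 Note: values are percent growth. 100 is the growth of untreated cells, values between 100 and 0 indicate rising inhibition; between -100 and 0 indicates cell death.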 Unmarked numbers belong to inactive results. The source made the active and inactive calls. Rule for the calls: active = growth percent below 10; inactive = the rest.

Consider 14 compounds from PubChem BioAssay (NCI).

Test systems include RPMI-8226 leukemia; OVCAR-8 ovarian; OVCAR-5 ovarian; OVCAR-4 ovarian; SK-OV-3 ovarian; IGROV1 ovarian; OVCAR-3 ovarian; HS 578T breast; NCI/ADR-RES ovarian; SR leukemia.
Holding throughout (assay): NCI-60 one-dose screen, 48 h (100 = growth as untreated, 0 = no growth, -100 = all killed)
Holding throughout (conditions): 10 µM unless noted

On to `COc1cc(/C=C2\COc3ccc(-c4ccccc4)cc3C2=O)cc(OC)c1`, for which the growth is 3.36% (active) in the test on RPMI-8226 leukemia; 56.2% with OVCAR-8 ovarian; 106% with OVCAR-5 ovarian; 63.8% with OVCAR-4 ovarian; 108% with SK-OV-3 ovarian; 90.8% in the test with IGROV1 ovarian. Moreover, the values for the growth in the test on OVCAR-3 ovarian and with HS 578T breast were 69% and 92.9%, respectively.
Turning to `COc1cc(C2C3=C(COC3=O)N(CCO)c3cc4c(cc32)OCO4)cc(OC)c1OC` (stereo not drawn), the growth with RPMI-8226 leukemia was 15.2%; in the test on OVCAR-8 ovarian, 28.4%; in the test on OVCAR-5 ovarian, 27.7%; with OVCAR-4 ovarian it was 28.5%; in the test with SK-OV-3 ovarian it was -24.2% (active); in the test with IGROV1 ovarian, 19.1%. In addition, the growth in the test on OVCAR-3 ovarian was -27.6% (active); in the test with HS 578T breast, -6.37% (active); with NCI/ADR-RES ovarian, 27.2%.
As for `N#Cc1c(-c2ccccc2)nc2c(c(-c3ccccc3)nn2-c2ccccc2)c1-c1ccc(O)cc1`, the growth with RPMI-8226 leukemia was 12.9%; in the test on OVCAR-8 ovarian, 56%; in the test with OVCAR-5 ovarian, 81.2%; in the test on OVCAR-4 ovarian it was 72.2%; in the test with SK-OV-3 ovarian it was 71.1%; in the test on IGROV1 ovarian, 72%. Besides, the growth was 54.2% in the test with OVCAR-3 ovarian, 15.9% in the test on HS 578T breast and 70.5% with NCI/ADR-RES ovarian.
Regarding `COc1ccc(/C=C/C(=O)Nc2cc(/C=C\c3cc(OC)c(OC)c(OC)c3)cc(OC)c2OC)cc1OC`, the growth was 30.7% in the test with RPMI-8226 leukemia; 34.2% in the test with OVCAR-8 ovarian; 63.2% in the test on OVCAR-5 ovarian; 47.7% in the test on OVCAR-4 ovarian; 11.6% in the test with SK-OV-3 ovarian; 40.1% with IGROV1 ovarian. The growth was 12.2% with OVCAR-3 ovarian, 29% in the test with HS 578T breast and -11.2% (active) in the test on NCI/ADR-RES ovarian.
In the case of `CCN(CC)CCCC(C)Nc1cc(O)cc2cccnc12` (stereo not drawn), the growth with RPMI-8226 leukemia is 97.3%; in the test on OVCAR-8 ovarian it was 101%; in the test with OVCAR-5 ovarian it was 105%; in the test with OVCAR-4 ovarian it was 84.2%; in the test on SK-OV-3 ovarian, 119%; with IGROV1 ovarian, 154%. Further, the results for the growth in the test on OVCAR-3 ovarian, in the test on HS 578T breast and in the test on NCI/ADR-RES ovarian were 90.2%, 73.9% and 102%, respectively.
Consider `CCCCN1C=CCN(CCCC)C1`, for which the growth in the test with RPMI-8226 leukemia was 37.9%; in the test on OVCAR-8 ovarian, 44.2%; in the test with OVCAR-5 ovarian, 82.7%; in the test with OVCAR-4 ovarian, 42.6%; in the test on SK-OV-3 ovarian, 84.2%; in the test on IGROV1 ovarian, 46.4%. The growth was 13.1% in the test with OVCAR-3 ovarian, 88.9% with HS 578T breast and 108% with NCI/ADR-RES ovarian.
On to `C#Cc1cccc(NC(=O)Nc2cccc(NC(=O)CCl)c2)c1`, for which the growth in the test with RPMI-8226 leukemia is 9.12% [8.25 µM] (active); with OVCAR-8 ovarian, -7.18% [8.25 µM] (active); in the test with OVCAR-5 ovarian it was 12.8% [8.25 µM]; with OVCAR-4 ovarian, -35.9% [8.25 µM] (active); in the test on SK-OV-3 ovarian, 59% [8.25 µM]; in the test with IGROV1 ovarian, -57% [8.25 µM] (active). Moreover, the growth in the test on OVCAR-3 ovarian is -70.8% [8.25 µM] (active); in the test on HS 578T breast, 29.6% [8.25 µM].
`CCCCCN1C=C/C(=C\C(=O)N(C)c2ccccc2Br)c2ccccc21`: the growth is 73.6% with RPMI-8226 leukemia; 88.7% in the test with OVCAR-8 ovarian; 96% in the test with OVCAR-5 ovarian; 83.5% in the test on OVCAR-4 ovarian; 94% in the test with SK-OV-3 ovarian; 98.5% in the test on IGROV1 ovarian. Besides, the figures for the growth in the test on OVCAR-3 ovarian and with HS 578T breast were 97.4% and 96.8%, respectively.
Consider `COc1cc(-c2n/c(=C\c3c(O)[nH]c4ccc(Cl)cc34)cc3c2=Nc2ccccc2-3)ccc1F`, for which the growth with SR leukemia is 7.25% (active); in the test on OVCAR-8 ovarian, -50.7% (active); in the test with OVCAR-5 ovarian, 74%; in the test with OVCAR-4 ovarian, -56.9% (active); in the test with SK-OV-3 ovarian, -14.7% (active); with IGROV1 ovarian, -18% (active). Moreover, the growth is -14.6% (active) in the test with OVCAR-3 ovarian, 14.8% in the test with HS 578T breast and 47% with NCI/ADR-RES ovarian.
`CCOC(=O)[C@@H]1CCCN(S(=O)(=O)c2ccc(S(=O)(=O)N(CC)CC)c(F)c2)C1`: the growth with RPMI-8226 leukemia is 61%; with OVCAR-8 ovarian, 77.8%; with OVCAR-5 ovarian it was 95.5%; in the test with OVCAR-4 ovarian it was 75.5%; with SK-OV-3 ovarian it was 82.4%; in the test on IGROV1 ovarian, 93.5%. Besides, the growth in the test with OVCAR-3 ovarian was 88%; in the test on HS 578T breast, 93.5%; with NCI/ADR-RES ovarian it was 47.2%.
On to `COc1ccc2[nH]c(O)c(/C=c3/cc4c(c(-c5ccc(F)cc5)n3)=Nc3ccccc3-4)c2c1`, for which the growth in the test with SR leukemia was 6.4% (active); with OVCAR-8 ovarian it was 75.5%; in the test with OVCAR-5 ovarian, 119%; in the test on OVCAR-4 ovarian it was 81.6%; in the test with SK-OV-3 ovarian, 115%; in the test on IGROV1 ovarian, 96.8%. Moreover, the figures for the growth in the test on OVCAR-3 ovarian, in the test with HS 578T breast and in the test on NCI/ADR-RES ovarian were 94.7%, 78.8% and 52.1%, respectively.
For `C#CCNC(=O)[C@H](Cc1ccccc1)NC(=O)[C@]12CC[C@@H](C(=C)C)[C@@H]1[C@H]1CC[C@@H]3[C@@]4(C)CCC(=O)C(C)(C)[C@@H]4CC[C@@]3(C)[C@]1(C)CC2`, the growth in the test with RPMI-8226 leukemia is 38%; in the test with OVCAR-8 ovarian, 86.8%; with OVCAR-5 ovarian it was 87.1%; in the test with OVCAR-4 ovarian it was 81.6%; with SK-OV-3 ovarian, 84.7%; with IGROV1 ovarian, 89.1%. The growth was 62.9% with OVCAR-3 ovarian, 85.1% in the test with HS 578T breast and 79.8% in the test on NCI/ADR-RES ovarian.
Regarding `CC(=O)O[C@@H]1C2CCC3C(CC[C@@]4(C)C3CC[C@@H]4C(C)N(C)C)[C@@]2(C)CC[C@@H]1NC(=O)C=C(C)C` (stereo partly drawn), the growth is -34.5% (active) in the test with SR leukemia; 44.3% in the test with OVCAR-8 ovarian; 83.8% in the test on OVCAR-5 ovarian; -19.5% (active) in the test with OVCAR-4 ovarian; 65.4% in the test on SK-OV-3 ovarian; 37.8% in the test on IGROV1 ovarian. Besides, the growth was 0.951% (active) in the test with OVCAR-3 ovarian, 16% in the test on HS 578T breast and 37.6% with NCI/ADR-RES ovarian.
For the compound `Cc1c2cc[nH]c(=O)c2c(C)c2c1[nH]c1cc(OCCN3CCN(C)CC3)ccc12`, the growth is -8.18% (active) in the test with RPMI-8226 leukemia; 5.54% (active) with OVCAR-8 ovarian; 16.1% with OVCAR-5 ovarian; -1.71% (active) in the test with OVCAR-4 ovarian; -1.65% (active) in the test on SK-OV-3 ovarian; 20.2% in the test with IGROV1 ovarian. In addition, the values for the growth in the test on OVCAR-3 ovarian, in the test on HS 578T breast and in the test on NCI/ADR-RES ovarian were 17.1%, 15.1% and 23.2%, respectively.
